Values joined by “and” are separate entries in the source; they are usually repeats but may differ in a detail not shown here. Equal entries are not always repeated. Out of some 190,000 compounds screened, about 1,300 (0.68%) were called active. Cut-off read from the data, not from the text of the source: active = inhibition above about 50%; inactive = the rest. Many of the other results were omitted from the sample, so actives are more common in it than they were. The source holds several records for some structures; these can differ, active in one and inactive in another.

Sequence of Mannose-6-phosphate isomerase (Homo sapiens) (P34949 whole entry, looked up): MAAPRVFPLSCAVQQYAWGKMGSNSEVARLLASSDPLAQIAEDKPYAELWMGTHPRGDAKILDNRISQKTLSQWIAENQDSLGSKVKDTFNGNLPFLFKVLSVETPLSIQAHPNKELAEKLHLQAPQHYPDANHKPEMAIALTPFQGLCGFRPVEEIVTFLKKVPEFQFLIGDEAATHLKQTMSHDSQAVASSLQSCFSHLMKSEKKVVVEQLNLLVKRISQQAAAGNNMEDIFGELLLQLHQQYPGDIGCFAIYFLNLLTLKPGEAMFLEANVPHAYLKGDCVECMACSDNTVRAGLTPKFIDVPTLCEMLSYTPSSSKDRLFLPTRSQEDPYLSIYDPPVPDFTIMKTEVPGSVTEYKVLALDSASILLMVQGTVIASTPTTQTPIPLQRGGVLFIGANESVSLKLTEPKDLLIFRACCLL

The assay addresses Mannose-6-phosphate isomerase (Homo sapiens) (UniProt P34949). Kind of assay: MPI inhibition at elevated mannose 6-phosphate – biochemical, fluorescence intensity, high mannose 6-phosphate, primary screen (AID 1220). To be noted: recombinant PMI enzyme, coupled fluorescence intensity; at 20 µM; stronger effect = higher value.
One may read the inhibition as the change of the read-out against control, counted positive when it falls. In the case of `CC(/C=N/NC(=O)c1cc(-c2ccncc2)nc2ccccc12)=C\c1ccco1`, the inhibition is 11.8% (inactive). On to `CCN1C(=O)/C(=C/C=C2/Sc3ccccc3N2CCO)SC1=S`, for which the inhibition is 8.4% (inactive).

For the molecule `CCCc1ccc(O)c(N=Cc2cc(Br)cc(OCC)c2O)c1`, the inhibition is 53.1% (active). Turning to `Cc1ccc(-n2c(=S)[nH]c3sc4c(c3c2=O)CCC4)cc1`, the inhibition is 9.7% (inactive). Consider `CCOc1ccc(OCCCCNCCN)cc1`, for which the inhibition is -2.4% (inactive). For `Clc1ccccc1-c1ccc(/C=N/n2cnnc2)o1` the value was 6.7% (inactive); for `Cc1ccc2cc(CN(Cc3cccs3)Cc3nnnn3CC3CCCO3)c(=O)[nH]c2c1C` (stereo not drawn), 0.6% (inactive); for `O=C(Nc1cccnc1)C1CCCN(S(=O)(=O)c2ccccc2)C1` (stereo not drawn), -2% (inactive). In the case of `CCOc1ccc(S(=O)(=O)N2CCN(c3ccccc3F)CC2)c2cccnc12`, the inhibition is 27% (inactive). Consider `Cc1ccc(C)c(N2CCN(CCCNC(=O)Cn3cccc3C(=O)c3ccccc3)CC2)c1`, for which the inhibition was -7.6% (inactive). For `C=CCOc1c(Br)cc(CNc2ccc(NC(=O)C(C)C)c(OC)c2)cc1OCC`, the inhibition is 57.7% (active). In the case of `COc1cc(/C=C(\C#N)C(=O)Nc2ccc3ccccc3c2)c([N+](=O)[O-])cc1OC`, the inhibition is 67% (active). For `CCOc1cc(C(c2c(C)[nH][nH]c2=O)c2c(C)[nH][nH]c2=O)ccc1O` the value was 49.7% (inactive). On to `O=C(COC(=O)CCOc1ccccc1)Nc1ccc(Cl)cn1`, for which the inhibition is 9.2% (inactive). In the case of `CN(C(=O)c1ccccc1)c1ccc(OCC(=O)NC2CCS(=O)(=O)C2)cc1` (stereo not drawn), the inhibition was 11.6% (inactive). For the molecule `Cc1ccc(OCCN(C)C(=O)CC2C(=O)NCCN2CC(C)(C)C)cc1` (stereo not drawn), the inhibition was 41.2% (inactive).

Take `CCCCn1c(NC(=O)CC)c(C#N)c2nc3ccccc3nc21`: the inhibition was 13% (inactive). In the case of `COc1cc(C2CC(=O)N3CN(Cc4ccccc4)CSC3=C2C#N)ccc1OCc1ccccc1` (stereo not drawn), the inhibition is 66.3% (active).

On to `COc1c(O)ccc(C2NC(=O)NC(C)=C2C(=O)Nc2ccccc2C)c1[N+](=O)[O-]` (stereo not drawn), for which the inhibition was 49.8% (inactive). For `O=[N+]([O-])c1cc(CN2CCCC2)c2cccnc2c1O`, the inhibition was 44.4% (inactive). Regarding `COC(=O)C1=C(C)N(Cc2ccco2)C(=O)/C1=C\c1ccc(N(C)C)cc1`, the inhibition was 19.7% (inactive).

In the case of `O=C(c1ccccc1F)N1CCN(c2ccc([N+](=O)[O-])c3cccnc23)CC1`, the inhibition is 58.4% (active).

Take `CC1CCN(c2ccc(/C=N\Nc3nncn3N)cc2[N+](=O)[O-])CC1`: the inhibition was 43.7% (inactive). Regarding `CC(/C=N/Nc1nc(C)cc(=O)[nH]1)=C\c1ccccc1`, the inhibition is -78.9% (inactive). `O=C(COC(=O)c1cccs1)Nc1cc(S(=O)(=O)N2CCOCC2)ccc1Cl`: the inhibition was -2.3% (inactive). As for `CC(Sc1nncn1C)C(=O)Nc1nnc(-c2ccccc2)s1` (stereo not drawn), the inhibition was 6% (inactive). For `CCc1ccccc1S(=O)(=O)Cc1ccc(C(=O)NCc2ccc3c(c2)OCO3)o1` the value was -1.6% (inactive); for `O=C(COc1cccnc1[N+](=O)[O-])NCc1ccco1`, 65.7% (active).

With `Cc1ccc2ccc(C(Nc3ccccn3)c3ccccc3)c(O)c2n1` (stereo not drawn), the inhibition is 11.4% (inactive). With `COc1ccc(CNC(=O)COC(=O)/C=C/c2ccco2)cc1` the figure was -4.8% (inactive); with `O=C(CN1C(=O)C2C3C=CC(C3)C2C1=O)NCc1ccco1` (stereo not drawn), 57% (active); with `Oc1ccc(COCc2ccccc2)c2cccnc12`, 46.2% (inactive).

On to `Cc1c(C(=O)NC(C)CCc2ccccc2)cccc1[N+](=O)[O-]` (stereo not drawn), for which the inhibition is 10.1% (inactive).

As to `Cc1ccc(-n2nnnc2Sc2nc([N+](=O)[O-])nn2C)cc1`, the inhibition was 18.5% (inactive).

Turning to `O=c1c2c(nc3nc(NCc4ccccc4Cl)[nH]n13)CCC2`, the inhibition was -5.2% (inactive). For `Nc1cc(Cl)nc(N/N=C/c2c(O)ccc3ccccc23)n1` the value was 13.3% (inactive). For `CS(=O)(=O)N1CCN(c2ccc([N+](=O)[O-])c(SCc3ccco3)c2)CC1`, the inhibition is 43.6% (inactive). With `Cc1cc(N=Cc2cc(Cl)ccc2O)no1`, the inhibition is 14.2% (inactive). For `O=C(N/N=C/C(Br)=C/c1ccccc1)C1CC1` the value was 14.3% (inactive). On to `O=C(/C=C/c1ccc(-c2ccccc2[N+](=O)[O-])o1)c1ccccc1`, for which the inhibition is 47.3% (inactive). For `CC1SCCN1S(=O)(=O)c1ccc2ccccc2c1` (stereo not drawn) the value was 7.8% (inactive). Consider `CC1(C)CC2CC(C)(CN2CC(=O)C(C#N)c2ccccc2)C1` (stereo not drawn), for which the inhibition is -41% (inactive). Turning to `COc1cc(CNc2ccc(O)cc2)cc(Br)c1OCc1ccccc1`, the inhibition is 49.4% (inactive). For `Cc1cc2nc(CS(=O)(=O)c3ccccc3)cc(=O)n2[nH]1`, the inhibition is 0.1% (inactive).

On to `CCN(CC)c1ccc(/C=N/Nc2ccccc2)c(O)c1`, for which the inhibition was -21.9% (inactive).

Regarding `O=C(NC(=S)N1CCN(Cc2ccccc2)CC1)c1cccnc1`, the inhibition is 58.4% (active). Consider `COC(=O)c1ccc(Sc2ccc(C)cc2)c(N)c1`, for which the inhibition is 9.7% (inactive). For `Cc1ccc(-n2c(N)c(S(=O)(=O)c3ccccc3)c3nc4ccccc4nc32)cc1`, the inhibition is 0.2% (inactive). With `CCOC(=O)c1cc2c(ccn2C)n1CC(=O)N1CCC(C)CC1` the figure was 13.8% (inactive); with `CN(C)c1ccc(C=Nc2ccc(N(C)C)cc2)cc1`, 59.2% (active); with `O=C(CN1N=C(c2ccccc2)CCC1=O)NCc1cccs1`, 6.5% (inactive). For the molecule `Clc1ccccc1OCc1nnc(-c2ccccc2Br)o1`, the inhibition is 5.6% (inactive). As for `Cc1ccc(NCC(=O)N/N=C/c2cccc(Oc3ccccc3)c2)cc1`, the inhibition is 10.5% (inactive). Regarding `CC(NC(=O)Cc1ccccc1[N+](=O)[O-])c1ccccc1` (stereo not drawn), the inhibition was 7.4% (inactive). `COc1ccc(-n2c(Cn3c(=O)sc4ccccc43)nnc2SCC(=O)N2CCCC2)cc1`: the inhibition was -4.6% (inactive).

For the molecule `CN(C)c1cc2c(c(N(C)C)c1)C(=O)c1ccccc1C2=O`, the inhibition is 50.3% (active). For `CC(C)CCNC(=O)C(NS(=O)(=O)c1ccc2c(c1)c(=O)n(C)c(=O)n2C)c1ccccc1` (stereo not drawn), the inhibition was -11.2% (inactive). For `COC(=O)CSc1nc(C)cc(N2CCOCC2)n1` the value was -3.4% (inactive).

As for `COc1ccccc1NC1=C(N2CCCCC2)C(=O)c2ccccc2C1=O`, the inhibition is 2.6% (inactive).

Consider `O=C(NCc1ccccc1)NC1CCCCC1`, for which the inhibition was 5.5% (inactive). Take `O=C(NNC(=O)C1CC1c1ccccc1)c1ccccc1F` (stereo not drawn): the inhibition was -2.1% (inactive).

For the molecule `Cc1ccc(Nc2nnc(SCc3cc(=O)n4ccsc4n3)s2)c(C)c1`, the inhibition was 8.6% (inactive).

Turning to `Cc1ccc(-c2cc(C(=O)O)c3cc(Br)ccc3n2)o1`, the inhibition was -44.6% (inactive). On to `CC1CN(C(NC(=O)c2ccccc2)C(Cl)(Cl)Cl)CC(C)O1` (stereo not drawn), for which the inhibition is -6.4% (inactive). On to `c1ccc2[nH]c(-c3ccnc4ccccc34)nc2c1`, for which the inhibition is 51.2% (active) and -1.5% (inactive). Take `CCC1Sc2ccccc2N(CC(=O)NCc2ccc3c(c2)OCO3)C1=O` (stereo not drawn): the inhibition was -3.8% (inactive). As to `COc1ccc2nc(SCC(C)=O)c(C#N)cc2c1`, the inhibition is -92.4% (inactive).

For `COCCNC(=S)Nc1ccc2nc(N3CCCC3)cc(C)c2c1`, the inhibition is 12.4% (inactive). For `O=C(Oc1cccc2c(OC(=O)N3CCCC3)cccc12)N1CCCC1`, the inhibition is 57.3% (active). `N#CC1=C(N)OC2=C(CN(Cc3ccccc3)C/C2=C\c2cccnc2)C1c1cccnc1` (stereo not drawn): the inhibition was 11.3% (inactive).

For the molecule `COC(=O)c1ccncc1N`, the inhibition was 8.9% (inactive). Consider `O=C(CSCc1ccc(Cl)cc1)NCCSCc1ccco1`, for which the inhibition was 4% (inactive). As to `CCn1c(=O)cc(SCC(=O)N2CCN(C)CC2)c2ccccc21`, the inhibition was -10.8% (inactive). Regarding `CCOc1cc(NC(=S)NCC2CCCO2)c(OCC)cc1NC(=O)CC(C)C` (stereo not drawn), the inhibition was 15.4% (inactive).

Regarding `CC(C)C(=O)NC(c1ccc([N+](=O)[O-])cc1)c1c(O)ccc2ccccc12` (stereo not drawn), the inhibition was 59.5% (active). Turning to `CN(C)CCCN(Cc1cc2cc3c(cc2[nH]c1=O)OCO3)C(=S)NCc1ccco1`, the inhibition was 30.6% (inactive). On to `Cc1nn(Cc2ccccc2Cl)c(C)c1NC(=O)CCCn1nc([N+](=O)[O-])c(Cl)c1C`, for which the inhibition was 0.3% (inactive). For `Cc1ccc(-c2[nH]c(-c3ccccc3)nc2SCC(=O)NCC2CCCO2)cc1` (stereo not drawn), the inhibition was 3.3% (inactive). Consider `COc1ccc(N(CC(=O)NCc2ccco2)S(=O)(=O)c2ccc(C)cc2)cc1`, for which the inhibition was 14.7% (inactive). For `CC1CN(C2=Nc3cccc4cccc2c34)CC(C)O1` (stereo not drawn) the value was 59.2% (active). For `Cc1cc(Cl)ccc1N=c1ssnc1Cl` the value was 13.6% (inactive); for `Cc1ccc([C@H]2C(C#N)=C(N)Oc3cc(C)oc(=O)c32)o1`, -11.4% (inactive); for `COc1ccccc1NC(=O)c1ccc(-c2ccc(Br)cc2)o1`, 7.4% (inactive). For the molecule `Cc1ccc(-c2nnc(-c3ccccc3)c(-c3ccccc3)n2)cc1`, the inhibition was -0.5% (inactive). For the molecule `Cc1ccc(S(=O)(=O)NCC(=O)NCC(=O)OCC(=O)N2CC(=O)Nc3ccccc32)cc1C`, the inhibition was 13.9% (inactive).

As to `Cc1cccc(NC(=S)NCCc2ccccc2)n1`, the inhibition is 6.5% (inactive). As to `COc1ccc(NC(=O)c2onc(C)c2Cl)cc1OC`, the inhibition was -15% (inactive).

Turning to `O=C(Cn1nc(CNc2ccc(Cl)cc2)[n+]2c1CCCCC2)c1ccc(Br)cc1`, the inhibition was 9.2% (inactive). For `Cc1ccc(NC(=O)c2ccc(F)c(S(=O)(=O)N3CCOCC3)c2)cc1F` the value was 0.5% (inactive); for `CC1CCCN(C(=S)SCC(=O)O)C1` (stereo not drawn), 0.2% (inactive). Take `CC1=CC(C)(C)Nc2ccc(OC(=O)CN3C(=O)CCC3=O)cc21`: the inhibition was 12.7% (inactive). For the molecule `COc1ccccc1NC(=O)NCC(=O)Nc1c(C)cccc1C`, the inhibition was -13.9% (inactive). Take `Cc1ccc2[nH]c(=O)c(-c3nc4cc(C)ccn4c3NCc3ccco3)cc2c1`: the inhibition was 53.7% (active).
